Laboratory results published in PubChem BioAssay (Tox21).
Several values for one entry are separate records, joined by “and”; a condition that tells them apart may be missing. Equal entries are not always repeated. Results filed as inconclusive are left out. The source holds several records for some structures; these can differ, active in one and inactive in another. Activity calls are given as the source filed them. Unless noted, calls come from the whole dose curve; as a rule, active = well fitted curve in the direction sought with a large enough effect in the repeat runs; inconclusive = weak or mixed curves; inactive = no such curve, though single readings can be large; an effect the other way counts as inactive or inconclusive.

What was measured:
[1] = qHTS assay for small molecule agonists of the p53 signaling pathway (AID 651631; calls by dose curve; note: nearly all actives have a fitted effect of over 15% in size; note: potency is the fitted concentration of half-maximal effect)
Summary of the method: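 HCT-116 p53RE-bla reporter line, 16 h compound treatment at 37 °C, then fluorescence after 2 h with B/G FRET substrate.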

[2] = qHTS assay for small molecules that induce genotoxicity in human embryonic kidney cells expressing luciferase-tagged ATAD5 (AID 651632); note: nearly all actives have a fitted effect of over 15% in size; note: potency is the fitted concentration of half-maximal effect
Summary of the method: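 Reporter cells (HEK293T) express luciferase-tagged ATAD5, a protein that accumulates after DNA damage. Treat 16 hr at 37C/5% CO2, add Amplite, wait 30 min at RT, and read luminescence.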

[3] = qHTS assay for small molecule agonists of the p53 signaling pathway - cell viability (AID 651633; calls by dose curve; note: nearly all actives have a fitted effect of over 30% in size; note: potency is the fitted concentration of half-maximal effect)
Summary of the method: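 Viability counter-read: CellTiter-Glo luminescence (30 min, room temperature) in the same p53RE-bla plates. These plates had been exposed to compounds for 16 h at 37 C.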

[4] = qHTS assay for small molecules that induce genotoxicity in human embryonic kidney cells expressing luciferase-tagged ATAD5 - cell viability (AID 651634; calls by dose curve; note: nearly all actives have a fitted effect of over 25% in size; note: potency is the fitted concentration of half-maximal effect)
Summary of the method: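 Seeding of 2,000 HEK293T ATAD5-luciferase cells per well preceded pin-tool compound transfer. Plates sat 15.5 hr at 37C under 5% CO2, then fluorescence was read after 30 min with CellTiter-Fluor.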

[5] = qHTS assay for small molecule disruptors of the mitochondrial membrane potential - cell viability (AID 720634; calls by dose curve; note: nearly all actives have a fitted effect of over 20% in size; note: potency is the fitted concentration of half-maximal effect)
Summary of the method: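 Measuring cytotoxicity alongside mitochondrial potential, the screen quantified ATP by luminescence in HepG2 cells after 1 hr compound incubation and a 30 min room-temperature CellTiter-Glo step.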

[6] = qHTS assay to test for compound auto fluorescence at 590 nm (red) in HepG2 cells (AID 720674); note: % is set by controls: 0 for no effect and ±100 for the full control effect
Summary of the method: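 We screened compounds on adherent HepG2 cells, incubating them for an hour at 37 C in 5% CO2 before reading emission at 590 nm under 540 nm excitation; values reflect equivalence to Rose Bengal sodium fluorescence.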

[7] = qHTS assay to test for compound auto fluorescence at 535 nm (green) in HepG2 cells (AID 720675); note: % is set by controls: 0 for no effect and ±100 for the full control effect
[8] = qHTS assay to test for compound auto fluorescence at 460 nm (blue) in HEK293 cells (AID 720678); note: potency is the fitted concentration of half-maximal effect; for fluorescence, % of triamterene: % is set by controls: 0 for no effect and ±100 for the full control effect
Summary of the method: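 Auto fluorescence in the blue band was quantified as triamterene equivalency. HEK293 cells were seeded at 2,000/well, dosed after a 4-5 hr attachment, and kept overnight at 37C before the 405/460 nm reading.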

[9] = qHTS assay to test for compound auto fluorescence at 590 nm (red) in HEK293 cells (AID 720679); note: % is set by controls: 0 for no effect and ±100 for the full control effect
Summary of the method: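 Autofluorescence equivalency to Rose Bengal sodium, 540/590nm, in HEK293 cells exposed overnight to 23 nL compound per well.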

[10] = qHTS assay for small molecule disruptors of the mitochondrial membrane potential (AID 720635); note: potency is the fitted concentration of half-maximal effect
Summary of the method: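 Mitochondrial membrane potential tracked with Mito-MPS dye, red aggregates (ex 540/em 590 nm) against green monomers (ex 490/em 535 nm). Compound treatment 1 hr at 37C, dye 30 min in HepG2.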
Tags give direction and shape of the fitted curve or compound fluorescence and quenching.

Clc1ccc2cc3ccccc3cc2c1
active: Potency [1] 54.4 µM
inactive: Potency [2] | Potency [3] | Potency [4] | Potency [5] | Potency [6] | Potency [7] | Potency [8] | Potency [9]

O=C(O)c1ccc(Cl)c(Cl)c1
inactive: Potency [1] | Potency [2] | Potency [3] | Potency [4] | Potency [5] | Potency [6] | Potency [7] | Potency [8] | Potency [9]

[O-][n+]1ccccc1SSc1cccc[n+]1[O-]
inactive: Potency [5] | Potency [6] | Potency [7] | Potency [8] | Potency [9]
active: Potency [1] 2.66 µM | Potency [2] 2.66 µM | Potency [4] 7.5 µM | Potency [10] 0.668 µM

CN(C)c1ccc(C2(c3ccc(N(C)C)cc3)OC(=O)c3cc(N(C)C)ccc32)cc1
active: Potency [1] 60.9 µM | Potency [10] 21.6 µM
inactive: Potency [2] | Potency [3] | Potency [4] | Potency [6] | Potency [7] | Potency [8] | Potency [9]

COc1c(C)c2c(c(O)c1C/C=C(\C)CCC(=O)O)C(=O)OC2
active: Potency [1] 0.0717 µM | Potency [4] 0.202 µM
inactive: Potency [2] | Potency [5] | fluorescence, relative to Rose Bengal [6] 0.0782% [at 18.6 µM] | fluorescence, % of fluorescein control [7] 0.0327% [at 18.6 µM] | fluorescence, % of triamterene [8] -0.0265% [at 18.6 µM] | fluorescence, % of fluorescent control [9] 0.167% [at 18.6 µM]

CC[C@H](c1ccc(O)cc1)[C@@H](CC)c1ccc(O)cc1
inactive and 54.5 µM (active): Potency [3]
active: Potency [1] 5.07 µM and 13.7 µM | Potency [10] 8.04 µM and 9.69 µM
inactive: Potency [2] | Potency [4] | Potency [6] | Potency [7] | Potency [8] | Potency [9]

NC(=O)N1C(=O)C(C(=O)c2cc(Cl)cs2)c2cc(F)c(Cl)cc21 (stereo unspecified)
inactive: Potency [2] | Potency [6] | Potency [7] | Potency [8] | Potency [9]
active: Potency [1] 2.17 µM | Potency [4] 27.3 µM | Potency [5] 217 nM

O=c1c(-c2ccccc2)c1-c1ccccc1
inactive: Potency [2] | Potency [5] | Potency [6] | Potency [7] | Potency [8] | Potency [9]
active: Potency [1] 18.8 µM | Potency [3] 13.3 µM | Potency [10] 23.7 µM

O=C(Nc1cccc(Cl)c1)OCC#CCCl
inactive: Potency [2] | Potency [6] | Potency [7] | Potency [8] | Potency [9]
active: Potency [1] 8.63 µM | Potency [3] 68.6 µM | Potency [4] 61.1 µM | Potency [10] 21.7 µM

COc1cc(-c2ccc(N=C=O)c(OC)c2)ccc1N=C=O
inactive: Potency [1] | Potency [2] | Potency [3] | Potency [4] | Potency [5] | Potency [6] | Potency [7] | Potency [8] | Potency [9]

Nc1c2ccccc2nc2ccccc12
inactive: Potency [2] | Potency [3] | Potency [5] | Potency [6] | Potency [7] | Potency [9]
active: Potency [1] 3.35 µM and 1.91 µM | Potency [10] 11.9 µM and 4.27 µM | Potency [8] 11.2 µM [fluorescent] and 31.6 µM [fluorescent]

C=C(C)C(=O)OCC(O)COc1ccc(C(C)(C)c2ccc(OCC(O)COC(=O)C(=C)C)cc2)cc1 (stereo unspecified)
active: Potency [1] 68.6 µM | Potency [3] 54.5 µM | Potency [4] 21.7 µM | Potency [10] 5.45 µM
inactive: Potency [2] | Potency [6] | Potency [7] | Potency [8] | Potency [9]

COc1cccc2c1C(=O)c1c(O)c3c(c(O)c1C2=O)C[C@@](O)(C(=O)CO)C[C@@H]3O[C@H]1C[C@H](N)[C@H](O[C@@H]2CCCCO2)[C@H](C)O1
inactive: Potency [5] | Potency [8]
active: Potency [1] 1.88 µM | Potency [2] 2.37 µM | Potency [10] 0.699 µM

COCCCC/C(=N\OCCN)c1ccc(C(F)(F)F)cc1
inactive: Potency [1] | Potency [2] | Potency [3] | Potency [4] | Potency [5] | Potency [6] | Potency [7] | Potency [9]

N=C1C=CC(=C(c2ccc(N)cc2)c2ccc(N)cc2)C=C1
active: Potency [1] 68.6 µM | Potency [4] 24.3 µM | Potency [10] 0.0611 µM
inactive: Potency [2] | Potency [6] | Potency [7] | Potency [8] | Potency [9]

CCCC/C=C/CCCCO
inactive: Potency [1] | Potency [2] | Potency [4] | Potency [5] | Potency [6] | Potency [7] | Potency [8] | Potency [9]

O=C1C=CC(=O)N1
active: Potency [1] 49.8 µM | Potency [5] 49800 nM | Potency [10] 28 µM
inactive: Potency [2] | Potency [6] | Potency [7] | Potency [8] | Potency [9]

Oc1ccc(Cl)cc1Sc1cc(Cl)ccc1O
active: Potency [1] 29.8 µM | Potency [4] 19.3 µM | Potency [5] 9.44 µM and 13.7 µM | Potency [10] 2.11 µM and 1.53 µM
inactive: Potency [2] | Potency [6] | Potency [7] | Potency [8] | Potency [9]

CC[C@@]1(O)C(=O)OCc2c1cc1n(c2=O)Cc2cc3c(CN(C)C)c(O)ccc3nc2-1
inactive: Potency [2] | Potency [5] | Potency [6] | Potency [7] | Potency [9]
active: Potency [1] 0.237 µM | Potency [3] 8.41 µM | Potency [8] 17.8 µM [fluorescent]

CCCCCCCCCCCCCCCS(=O)(=O)Oc1ccccc1
inactive: Potency [1] | Potency [2] | Potency [3] | Potency [4] | Potency [6] | Potency [7] | Potency [8] | Potency [9]

CCOc1ccc2nc3cc(N)ccc3c(N)c2c1
inactive: Potency [2] | Potency [4] | Potency [5] | Potency [6] | Potency [7] | Potency [9]
active: Potency [1] 11.9 µM | Potency [10] 2.66 µM
